Laboratory results taken from PubChem BioAssay (Tox21).
“And” between values parts separate entries of the source, which are not always exact repeats. Equal entries are not always repeated. Inconclusive results are not listed. Some compounds were tested as several samples or in several runs, with calls that do not always agree. The source made the active and inactive calls. Unless noted, the call rests on the fitted dose curve; in most records, active means well fitted curve in the direction sought with a large enough effect in the repeat runs; inconclusive means weak or mixed curves; inactive means no such curve, though single readings can be large; an effect the other way counts as inactive or inconclusive.

Key:
[1] = qHTS assay to identify small molecule agonists of the vitamin D receptor (VDR) signaling pathway - cell viability counter screen (AID 743224); further: series mostly up to about 63 µM; on the % scale 0 is the no-effect control and ±100 the full control effect; nearly all actives have a fitted effect of over 50% in size
Outline: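 Viability is measured in the same wells as the VDR-bla reporter assay: after 16 h compound treatment and 2 h substrate loading, CellTiter-Glo is added and luminescence read 30 min later.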

[2] = qHTS assay to identify small molecule antagonists of the vitamin D receptor (VDR) signaling pathway - cell viability counter screen (AID 743225); further: on the % scale 0 is the no-effect control and ±100 the full control effect; nearly all actives have a fitted effect of over 50% in size
Outline: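 Cells (VDR-UAS-bla HEK 293T) are plated, rested 4 h at 37C, dosed with compound and 3 nM final 1-alpha,25-dihydroxy vitamin D3, and incubated 16 h. Viability is taken from CellTiter-Glo luminescence in the reporter wells.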

[3] = qHTS assay to identify small molecule agonists of the NFkB signaling pathway (AID 1159509; active means well fitted curve in the direction sought with a large enough effect in the signal ratio in the repeat runs, not every such curve was filed as active; the % refers to the signal ratio; further: series mostly up to about 61 µM; on the % scale 0 is the no-effect control and ±100 the full control effect)
Outline: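 After overnight attachment, reporter cells received test compounds, DMSO or positive controls and were incubated 5 hr at 37 C. FRET substrate was then added for 1.5 hr at room temperature before dual-emission fluorescence reading.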

[4] = qHTS assay to identify small molecule agonists of the NFkB signaling pathway - cell viability counter screen (AID 1159515; calls by dose curve; further: series mostly up to about 61 µM; on the % scale 0 is the no-effect control and ±100 the full control effect; nearly all actives have a fitted effect of over 55% in size)
Outline: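 Multiplexed viability readout: after the 5 hr compound exposure and 1.5 hr FRET substrate step, CellTiter-Glo reagent went into the same NFkB-bla ME-180 wells; ATP luminescence was measured after 30 min at room temperature.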

[5] = qHTS assay to identify small molecule agonists of the endoplasmic reticulum stress response signaling pathway (AID 1159516; active means well fitted activation curve with a large enough effect in the signal ratio in the repeat runs, not every such curve was filed as active; the % refers to the signal ratio; further: on the % scale 0 is the no-effect control and ±100 the full control effect)
Outline: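 Tox21 10K library screened in quantitative HTS format on ESRE-bla HeLa cells, a beta-lactamase reporter under ER stress response element control; 5 hr treatment, FRET read.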

[6] = qHTS assay to identify small molecule agonists of the endoplasmic reticulum stress response signaling pathway - cell viability counter screen (AID 1159517; calls by dose curve; further: series mostly up to about 61 µM; on the % scale 0 is the no-effect control and ±100 the full control effect; nearly all actives have a fitted effect of over 50% in size)
Outline: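 Luminescence readout: CellTiter-Glo, 30 min RT, same wells as the ESRE-bla reporter read. HeLa ESRE-bla, 1,500 cells/well, o/n 37 C; cpd 5 hr 37 C/5% CO2.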

[7] = molecular target: Nuclear receptor ROR-gamma (Homo sapiens) (UniProt P51449); assay: qHTS assay to identify small molecule antagonists of the retinoid-related orphan receptor gamma (ROR-gamma) signaling pathway (AID 1159521;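 further: CHO cells with doxycycline inducible ROR-gamma driving an RORE luciferase reporter; top concentration of the series differs between compounds; on the % scale 0 is the no-effect control and ±100 the full control effect; nearly all actives have a fitted effect of over 50% in size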)
Outline: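 RORγ antagonism is scored from reduced reporter luminescence in Tet-on CHO cells. Induction used 1 uM final doxycycline hyclate for 16 h at 37 C, following a 2 h compound exposure.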

[8] = qHTS assay to identify small molecule agonists of the AP-1 signaling pathway (AID 1159526; calls by dose curve; further: on the % scale 0 is the no-effect control and ±100 the full control effect)
[9] = qHTS assay to identify small molecule agonists of the RXR signaling pathway - cell viability counter screen (AID 1159529); further: nearly all actives have a fitted effect of over 50% in size; further: potency means the concentration at half of the fitted maximal effect
Outline: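 Cell viability is measured by CellTiter-Glo luminescence, 30 min at room temperature, in wells already read for beta-lactamase. Engineered HEK 293T cells (RXR-alpha-UAS-bla) are dosed 16 hr at 37 C. Tetraoctyl ammonium bromide serves as positive control.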

[10] = qHTS assay to identify small molecule antagonists of the retinoid acid receptor (RAR) signaling pathway - cell viability counter screen (AID 1159551); further: on the % scale 0 is the no-effect control and ±100 the full control effect; nearly all actives have a fitted effect of over 35% in size
Outline: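 Cytotoxicity counter screen in C3RL4 cells: 6 h compound exposure with 1 uM retinol (final), viability from cellular ATP by luminescence.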

[11] = qHTS assay to identify small molecule antagonists of the retinoic acid receptor (RAR) signaling pathway (AID 1159552)
Outline: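 Quantitative HTS in C3RL4 RARE-luciferase reporter cells. Compounds were added with 1 uM (final) retinol; luminescence was read after 6 hr.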

[12] = qHTS assay to identify small molecule agonists of the retinoic acid receptor (RAR) signaling pathway (AID 1159553); further: potency means the concentration at half of the fitted maximal effect
Outline: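 Agonist activity was scored in C3RL4 cells bearing a retinoic acid response element luciferase construct. Cells were treated with compounds for 6 hr at 37 C, and luciferase signal was measured as luminescence.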

[13] = qHTS assay to identify small molecule antagonists of the estrogen related receptor (ERR) signaling pathway from Tox21 library - cell viability counter screen (AID 1224834); further: on the % scale 0 is the no-effect control and ±100 the full control effect; nearly all actives have a fitted effect of over 30% in size
Outline: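 Cytotoxicity of test substances is gauged in the same ERR cells used for the antagonist screen, after 17.5 h of compound treatment at 37 C, by CellTiter-Fluor fluorescence measured after 30 min.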

[14] = molecular target: Luciferin 4-monooxygenase (Photinus pyralis) (UniProt P08659); assay: qHTS assay to identify small molecule inhibitors of firefly luciferase (AID 1224835); further: nearly all actives have a fitted effect of over 25% in size; further: potency means the concentration at half of the fitted maximal effect
Sequence of Luciferin 4-monooxygenase (Photinus pyralis) (P08659 whole entry, looked up): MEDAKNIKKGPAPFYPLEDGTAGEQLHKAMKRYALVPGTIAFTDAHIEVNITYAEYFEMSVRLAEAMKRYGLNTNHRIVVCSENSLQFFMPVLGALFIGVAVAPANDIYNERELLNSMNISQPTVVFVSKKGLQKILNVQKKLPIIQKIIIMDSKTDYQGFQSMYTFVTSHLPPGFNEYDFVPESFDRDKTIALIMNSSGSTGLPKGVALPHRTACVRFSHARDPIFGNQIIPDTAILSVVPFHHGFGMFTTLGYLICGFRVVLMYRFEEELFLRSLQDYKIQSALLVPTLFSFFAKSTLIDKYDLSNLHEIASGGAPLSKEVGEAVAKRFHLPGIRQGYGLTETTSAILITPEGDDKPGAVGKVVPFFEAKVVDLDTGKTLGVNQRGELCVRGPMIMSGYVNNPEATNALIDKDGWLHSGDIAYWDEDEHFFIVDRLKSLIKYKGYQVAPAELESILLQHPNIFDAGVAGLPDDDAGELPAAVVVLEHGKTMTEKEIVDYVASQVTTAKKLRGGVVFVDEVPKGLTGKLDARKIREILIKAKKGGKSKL
Outline: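 Quantitative HTS format; KM concentrations of both substrates. Purified P. pyralis FLuc activity quantified from luminescence images.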

[15] = qHTS assay to identify small molecule agonists of the constitutive androstane receptor (CAR) signaling pathway - cell viability counter screen (AID 1224836); further: series mostly up to about 92 µM; on the % scale 0 is the no-effect control and ±100 the full control effect; nearly all actives have a fitted effect of over 45% in size
Outline: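 Counter screen multiplexed with the CAR reporter readout: HepG2 cells co-transfected with hCAR and the CYP2B6-2.2kb construct receive a 15-concentration compound series and 0.75 uM PK11195 (final), then CellTiter-Fluor fluorescence is read after 23 h.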

[16] = qHTS assay to identify small molecule antagonists of the constitutive androstane receptor (CAR) signaling pathway - cell viability counter screen (AID 1224837); further: series mostly up to about 92 µM; on the % scale 0 is the no-effect control and ±100 the full control effect; nearly all actives have a fitted effect of over 45% in size
Outline: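 Multiplexed cytotoxicity read-out for the CAR antagonist screen: double-stable HepG2-CYP2B6-hCAR cells co-treated with 50 nM CITCO (final) and compound over 15 concentrations, incubated 23 hr, then assessed by CellTiter-Fluor fluorescence.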

[17] = qHTS assay to identify small molecule agonists of the AP-1 signaling pathway - cell viability counter screen (AID 1159525; calls by dose curve; further: nearly all actives have a fitted effect of over 55% in size)
Outline: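 ME-180 AP-1-bla, 2500 cells/well, Opti-MEM + 0.5% dialyzed FBS; overnight 37 °C; cpd 15-pt titration, 5 h 37 °C; CellTiter-Glo 30 min RT; luminescence read; normalised to TOAB and DMSO controls.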

[18] = molecular target: Retinoic acid receptor RXR-alpha (Homo sapiens) (UniProt P19793); assay: qHTS assay to identify small molecule agonists of the RXR signaling pathway (AID 1159527; calls by dose curve; further: nearly all actives have a fitted effect of over 35% in size; further: potency means the concentration at half of the fitted maximal effect)
Sequence of Retinoic acid receptor RXR-alpha (Homo sapiens) (P19793 whole entry, looked up): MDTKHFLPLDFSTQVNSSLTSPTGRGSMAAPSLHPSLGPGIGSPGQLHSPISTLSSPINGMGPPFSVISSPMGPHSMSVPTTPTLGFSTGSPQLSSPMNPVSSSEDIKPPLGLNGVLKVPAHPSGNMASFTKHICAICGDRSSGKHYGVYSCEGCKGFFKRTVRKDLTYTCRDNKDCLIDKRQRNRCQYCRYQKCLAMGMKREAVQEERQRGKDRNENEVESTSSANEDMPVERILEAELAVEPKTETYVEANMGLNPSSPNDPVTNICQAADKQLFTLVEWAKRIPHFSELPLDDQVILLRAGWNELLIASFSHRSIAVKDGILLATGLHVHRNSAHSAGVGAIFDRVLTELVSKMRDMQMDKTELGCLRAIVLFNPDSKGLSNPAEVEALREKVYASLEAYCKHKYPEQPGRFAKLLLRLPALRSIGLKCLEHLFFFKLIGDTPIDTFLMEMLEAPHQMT
Outline: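 qHTS of the Tox21 10K library in GeneBLAzer RXR-alpha HEK 293T cells carrying a beta-lactamase reporter […]; 16 hr treatment, 9-cis retinoic acid as agonist control, FRET read-out.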

[19] = qHTS assay to identify small molecule antagonists of the retinoid-related orphan receptor gamma (ROR-gamma) signaling pathway - cell viability counter screen (AID 1159520)
Outline: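 Tet-on ROR gamma CHO cells (1,000/well) were plated 4 hr, given compounds in DMSO for 2 hr at 37 C, then induced with 1 uM final doxycycline for 16 hr. Viability was read as ATP by CellTiter-Glo luminescence after 30 min.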

[20] = qHTS assay to identify small molecule antagonists of the estrogen related receptor (ERR) signaling pathway - cell viability counter screen (AID 1224818);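 further: series mostly up to about 46 µM; viability measured after 17.5 h of compound exposure; on the % scale 0 is the no-effect control and ±100 the full control effect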
Outline: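 Cells carrying the ERR pathway reporter were seeded and incubated for 6 hours before compound addition. After a 17.5-hour exposure at 37 C, live-cell protease activity was measured by CellTiter-Fluor fluorescence following 30 minutes of incubation.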

CCCCCCCCCCCCS
inactive: Potency [1] | outcome [2] | outcome [3] | outcome [4] | outcome [5] | outcome [6] | Potency [7] | outcome [8] | Potency [9] | outcome [10] | Potency [11] | Potency [12] | Potency [13] | Potency [14] | Potency [15] | Potency [16]

Fc1ccc(Br)cc1
inactive: Potency [1] | outcome [2] | outcome [3] | outcome [4] | outcome [5] | outcome [6] | Potency [7] | outcome [8] | Potency [9] | outcome [10] | Potency [11] | Potency [12] | Potency [13] | Potency [14] | Potency [15] | Potency [16]

CCCCN(CCCC)CCCC
inactive: Potency [1] | outcome [2] | outcome [3] | outcome [4] | outcome [5] | outcome [6] | Potency [7] | outcome [8] | Potency [9] | outcome [10] | Potency [13] | Potency [14] | Potency [15] | Potency [16]

C=C(C)C(=O)Nc1ccc(Cl)c(Cl)c1
inactive: outcome [2] | outcome [3] | outcome [4] | outcome [5] | outcome [6] | Potency [7] | Potency [17] | outcome [8] | Potency [18] | Potency [9] | outcome [10] | Potency [13] | Potency [14] | Potency [16]

Cc1cccc(O)c1
inactive: Potency [1] | outcome [2] | outcome [3] | outcome [4] | outcome [5] | outcome [6] | Potency [7] | Potency [17] | outcome [8] | Potency [18] | Potency [9] | outcome [10] | Potency [13] | Potency [14] | Potency [15] | Potency [16]

O=C(O)[C@H](O)[C@@H](O)[C@H](O)[C@H](O)CO
inactive: Potency [1] | outcome [2] | outcome [3] | outcome [4] | outcome [5] | outcome [6] | Potency [17] | activation [8] 7.9% [at 2.72 µM] | Potency [9] | outcome [10] | Potency [11] | Potency [12] | Potency [13] | Potency [14] | Potency [15] | Potency [16]

OCc1cccnc1
inactive: Potency [1] | outcome [2] | outcome [4] | outcome [5] | outcome [6] | Potency [19] | Potency [7] | outcome [8] | Potency [9] | outcome [10] | Potency [13] | Potency [14] | Potency [16]

Cc1occc(=O)c1O
inactive and 12.9 µM (active): Potency [18]
inactive: Potency [1] | outcome [2] | outcome [3] | outcome [4] | outcome [5] | outcome [6] | Potency [7] | outcome [8] | Potency [9] | outcome [10] | Potency [13] | Potency [14] | Potency [15] | Potency [16]

CC(=O)CC(=O)Nc1ccccc1C
inactive: Potency [1] | outcome [2] | outcome [3] | outcome [4] | outcome [5] | outcome [6] | Potency [17] | outcome [8] | Potency [9] | outcome [10] | Potency [11] | Potency [12] | Potency [13] | Potency [14] | Potency [15] | Potency [16]

CCCCCCOCCO
inactive: Potency [1] | outcome [2] | outcome [3] | outcome [4] | outcome [5] | outcome [6] | outcome [8] | Potency [18] | Potency [9] | outcome [10] | Potency [11] | Potency [12] | Potency [13] | Potency [14] | Potency [16]

C=CCNC(N)=S
inactive: Potency [1] | outcome [2] | outcome [3] | outcome [4] | outcome [5] | outcome [6] | Potency [17] | outcome [8] | outcome [10] | Potency [11] | Potency [12] | Potency [13] | Potency [14] | Potency [15] | Potency [16]
38 µM (active) and inactive: Potency [9]

CSCCC=O
inactive: Potency [1] | outcome [2] | outcome [3] | outcome [4] | outcome [5] | outcome [6] | Potency [7] | outcome [8] | Potency [9] | outcome [10] | Potency [11] | Potency [12] | Potency [13] | Potency [14] | Potency [16]

CCCCCC1=CCCC1=O
inactive: outcome [2] | outcome [3] | outcome [4] | outcome [5] | outcome [6] | Potency [17] | outcome [8] | Potency [9] | outcome [10] | Potency [11] | Potency [12] | Potency [13] | Potency [14] | Potency [16]

FC(F)(F)c1ccc(Cl)c(Cl)c1
inactive: outcome [2] | outcome [3] | outcome [4] | outcome [5] | outcome [6] | Potency [7] | Potency [17] | outcome [8] | Potency [18] | Potency [9] | outcome [10] | Potency [13] | Potency [14] | Potency [15] | Potency [16]

c1c[nH]cn1
inactive: outcome [2] | outcome [3] | outcome [4] | outcome [5] | outcome [6] | Potency [7] | Potency [17] | outcome [8] | Potency [9] | outcome [10] | Potency [11] | Potency [12] | Potency [13] | Potency [14] | Potency [15] | Potency [16]

CCN(CC)c1ccc(C(=O)c2ccccc2C(=O)O)c(O)c1
active: Potency [12] 10.9 µM and 34.4 µM | Potency [14] 28.4 µM and 25.2 µM
inactive: Potency [1] | outcome [2] | outcome [3] | outcome [4] | outcome [5] | outcome [6] | Potency [7] | outcome [8] | Potency [9] | outcome [10] | Potency [11] | Potency [13] | Potency [15] | Potency [16]

COc1ccc2cc([C@H](C)C(=O)O)ccc2c1
inactive: Potency [1] | outcome [2] | outcome [3] | outcome [4] | outcome [5] | outcome [6] | Potency [7] | Potency [17] | outcome [8] | Potency [9] | outcome [10] | outcome [20] | Potency [13] | Potency [15] | Potency [16]
